# Results taken from article PMC7862700, “An all-to-all approach to the identification of sequence-specific readers for epigenetic DNA modifications on cytosine”.
# Key:
# Assay in all cases: DAPPL (digital affinity profiling via proximity ligation, sequencing); 10 mM Tris-HCl pH 7.5, 50 mM NaCl, 1 mM DTT, 4% glycerol, room temperature, 30 min; GST-TFs on glutathione beads, 16-mer random dsDNA library, 0.1% formaldehyde crosslink after washing; high values mean tight binding
# [1] = target: T1, FLI1 (Homo sapiens, UniProt Q01543 1-452); conditions: protein: recombinant; tags: N-terminal GST; dsDNA, one strand shown
# T1 sequence: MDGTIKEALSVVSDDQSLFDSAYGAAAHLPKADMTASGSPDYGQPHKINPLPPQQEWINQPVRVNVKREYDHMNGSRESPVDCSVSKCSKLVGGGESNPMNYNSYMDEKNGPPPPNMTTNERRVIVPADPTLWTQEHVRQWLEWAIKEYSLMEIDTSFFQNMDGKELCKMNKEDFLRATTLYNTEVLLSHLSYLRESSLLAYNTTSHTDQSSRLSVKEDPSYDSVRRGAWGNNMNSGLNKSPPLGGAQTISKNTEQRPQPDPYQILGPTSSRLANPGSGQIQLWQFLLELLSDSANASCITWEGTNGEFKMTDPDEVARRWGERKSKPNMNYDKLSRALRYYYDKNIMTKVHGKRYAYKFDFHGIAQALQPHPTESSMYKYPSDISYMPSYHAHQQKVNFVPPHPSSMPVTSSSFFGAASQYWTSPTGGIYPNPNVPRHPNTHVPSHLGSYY
# Method in brief: (§1)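 The binding signal reported is, for every hexamer, its read frequency for a factor over its read frequency for the tag-only sample. Reads came from pools of yeast-expressed, GST-fused human transcription factors on glutathione beads, barcoded with DNA and mixed with that sample, which were incubated with 200 nmole of a random double-stranded 16-mer DNA library in Tris/NaCl/DTT/glycerol buffer at room temperature for 30 min. After washing, the pools were crosslinked with 0.1% formaldehyde, proximity-ligated with BsaI/T4 ligase for 1 h at 37 °C, PCR-amplified and sequenced on an Illumina NextSeq500.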
# [2] = target: T2, ELK1 (Homo sapiens, UniProt P19419 1-428); conditions: protein: recombinant; tags: N-terminal GST; dsDNA, one strand shown
# T2 sequence: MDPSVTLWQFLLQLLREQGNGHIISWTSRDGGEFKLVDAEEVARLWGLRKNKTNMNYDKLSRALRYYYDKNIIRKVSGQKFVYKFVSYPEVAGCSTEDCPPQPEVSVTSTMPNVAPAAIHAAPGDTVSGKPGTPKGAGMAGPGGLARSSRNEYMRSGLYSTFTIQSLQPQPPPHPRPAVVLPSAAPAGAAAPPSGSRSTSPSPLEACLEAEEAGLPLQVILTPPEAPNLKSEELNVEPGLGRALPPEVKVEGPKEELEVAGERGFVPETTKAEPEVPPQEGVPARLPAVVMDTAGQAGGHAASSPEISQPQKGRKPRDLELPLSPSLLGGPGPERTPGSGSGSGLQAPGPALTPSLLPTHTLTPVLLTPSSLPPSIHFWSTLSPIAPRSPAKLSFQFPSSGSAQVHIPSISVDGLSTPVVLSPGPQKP
# Method in brief: as §1
# [3] = target: T3, GABPA (Homo sapiens, UniProt Q06546 1-454); conditions: protein: recombinant; tags: N-terminal GST; dsDNA, one strand shown
# T3 sequence: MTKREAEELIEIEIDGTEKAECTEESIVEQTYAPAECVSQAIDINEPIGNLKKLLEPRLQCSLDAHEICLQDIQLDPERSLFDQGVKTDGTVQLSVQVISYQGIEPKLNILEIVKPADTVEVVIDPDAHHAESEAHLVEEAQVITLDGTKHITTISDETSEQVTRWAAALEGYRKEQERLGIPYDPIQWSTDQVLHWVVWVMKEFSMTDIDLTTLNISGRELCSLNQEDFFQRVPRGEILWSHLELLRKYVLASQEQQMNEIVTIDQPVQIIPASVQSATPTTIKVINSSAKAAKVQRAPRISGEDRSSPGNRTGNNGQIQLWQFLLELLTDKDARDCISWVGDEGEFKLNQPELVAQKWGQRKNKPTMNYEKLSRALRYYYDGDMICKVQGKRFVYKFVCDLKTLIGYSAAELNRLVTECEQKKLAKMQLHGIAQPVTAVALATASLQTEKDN
# Method in brief: as §1
# [4] = target: T4, ERG (Homo sapiens, UniProt P11308 1-479); conditions: protein: recombinant; tags: N-terminal GST; dsDNA, one strand shown
# T4 sequence: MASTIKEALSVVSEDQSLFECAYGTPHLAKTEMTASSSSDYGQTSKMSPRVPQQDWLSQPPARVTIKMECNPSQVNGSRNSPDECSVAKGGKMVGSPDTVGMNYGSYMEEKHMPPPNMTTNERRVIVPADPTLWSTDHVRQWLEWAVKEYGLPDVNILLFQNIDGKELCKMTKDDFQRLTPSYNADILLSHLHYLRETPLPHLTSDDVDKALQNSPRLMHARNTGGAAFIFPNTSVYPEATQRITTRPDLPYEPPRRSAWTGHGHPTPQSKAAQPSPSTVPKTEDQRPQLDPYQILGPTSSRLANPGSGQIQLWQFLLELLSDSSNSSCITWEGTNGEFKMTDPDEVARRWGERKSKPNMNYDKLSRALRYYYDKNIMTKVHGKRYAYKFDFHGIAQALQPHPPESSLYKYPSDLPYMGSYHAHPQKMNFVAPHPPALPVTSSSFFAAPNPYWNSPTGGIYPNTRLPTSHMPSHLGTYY
# Method in brief: as §1
# [5] = target: ELF1 (Homo sapiens, UniProt P32519 1-619); conditions: protein: recombinant; tags: N-terminal GST; dsDNA, one strand shown
# Method in brief: as §1
# [6] = target: T5, EHF (Homo sapiens, UniProt Q9NZC4 1-300); conditions: protein: recombinant; tags: N-terminal GST; dsDNA, one strand shown
# T5 sequence: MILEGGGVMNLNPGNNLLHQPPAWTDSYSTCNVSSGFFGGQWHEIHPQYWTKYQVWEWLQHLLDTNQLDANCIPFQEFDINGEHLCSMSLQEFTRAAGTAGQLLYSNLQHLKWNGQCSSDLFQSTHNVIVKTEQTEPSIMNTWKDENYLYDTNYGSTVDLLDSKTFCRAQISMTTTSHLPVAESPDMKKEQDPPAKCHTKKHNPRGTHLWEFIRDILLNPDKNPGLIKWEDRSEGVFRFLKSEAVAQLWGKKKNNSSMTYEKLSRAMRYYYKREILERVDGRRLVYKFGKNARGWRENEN
# Method in brief: as §1
# [7] = target: SPI1 (Homo sapiens, UniProt P17947 1-270); conditions: protein: recombinant; tags: N-terminal GST; dsDNA, one strand shown
# Method in brief: as §1
# [8] = target: SPIB (Homo sapiens, UniProt Q01892 1-262); conditions: protein: recombinant; tags: N-terminal GST; dsDNA, one strand shown
# Method in brief: as §1
# [9] = target: T6, ELK3 (Homo sapiens, UniProt P41970 1-407); conditions: protein: recombinant; tags: N-terminal GST; dsDNA, one strand shown
# T6 sequence: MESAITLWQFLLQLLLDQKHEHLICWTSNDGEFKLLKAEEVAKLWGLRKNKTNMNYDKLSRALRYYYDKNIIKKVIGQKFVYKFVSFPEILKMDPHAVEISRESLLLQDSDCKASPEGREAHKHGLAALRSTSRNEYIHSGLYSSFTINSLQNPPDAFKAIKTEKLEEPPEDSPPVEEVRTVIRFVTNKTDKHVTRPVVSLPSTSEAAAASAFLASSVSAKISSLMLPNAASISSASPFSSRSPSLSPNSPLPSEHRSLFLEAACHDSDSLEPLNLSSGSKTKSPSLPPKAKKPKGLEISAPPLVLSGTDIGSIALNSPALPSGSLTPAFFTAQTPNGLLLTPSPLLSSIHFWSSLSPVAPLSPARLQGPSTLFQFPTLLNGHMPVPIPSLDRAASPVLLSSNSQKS
# Method in brief: as §1
# [10] = target: T7, FEV (Homo sapiens, UniProt Q99581 1-238); conditions: protein: recombinant; tags: N-terminal GST; dsDNA, one strand shown
# T7 sequence: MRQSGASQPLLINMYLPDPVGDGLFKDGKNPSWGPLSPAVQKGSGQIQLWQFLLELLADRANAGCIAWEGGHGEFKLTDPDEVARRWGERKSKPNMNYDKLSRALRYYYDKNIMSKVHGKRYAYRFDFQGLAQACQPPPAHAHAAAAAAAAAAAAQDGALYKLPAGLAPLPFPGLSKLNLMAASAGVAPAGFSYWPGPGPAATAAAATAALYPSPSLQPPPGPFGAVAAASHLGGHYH
# Method in brief: as §1
# [11] = target: ETV5 (Homo sapiens, UniProt P41161 1-510); conditions: protein: recombinant; tags: N-terminal GST; dsDNA, one strand shown
# Method in brief: as §1
# [12] = target: HSF1 (Homo sapiens, UniProt Q00613 1-529); conditions: protein: recombinant; tags: N-terminal GST; chain copies: 3; dsDNA, one strand shown
# Method in brief: as §1
# [13] = target: T8, SPIC (Homo sapiens, UniProt Q8N5J4 1-248); conditions: protein: recombinant; tags: N-terminal GST; dsDNA, one strand shown
# T8 sequence: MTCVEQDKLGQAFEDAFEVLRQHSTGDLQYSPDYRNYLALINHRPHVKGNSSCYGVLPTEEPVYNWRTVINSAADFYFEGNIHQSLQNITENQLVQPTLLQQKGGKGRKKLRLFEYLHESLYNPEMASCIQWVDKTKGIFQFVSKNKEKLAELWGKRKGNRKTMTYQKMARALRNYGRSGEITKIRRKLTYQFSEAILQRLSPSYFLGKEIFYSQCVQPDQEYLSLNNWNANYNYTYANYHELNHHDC
# Method in brief: as §1
# [14] = target: ELF4 (Homo sapiens, UniProt Q99607 1-663); conditions: protein: recombinant; tags: N-terminal GST; dsDNA, one strand shown
# Method in brief: as §1
# [15] = target: T9, ELK4 (Homo sapiens, UniProt P28324-2 1-405); conditions: protein: recombinant; tags: N-terminal GST; dsDNA, one strand shown
# T9 sequence: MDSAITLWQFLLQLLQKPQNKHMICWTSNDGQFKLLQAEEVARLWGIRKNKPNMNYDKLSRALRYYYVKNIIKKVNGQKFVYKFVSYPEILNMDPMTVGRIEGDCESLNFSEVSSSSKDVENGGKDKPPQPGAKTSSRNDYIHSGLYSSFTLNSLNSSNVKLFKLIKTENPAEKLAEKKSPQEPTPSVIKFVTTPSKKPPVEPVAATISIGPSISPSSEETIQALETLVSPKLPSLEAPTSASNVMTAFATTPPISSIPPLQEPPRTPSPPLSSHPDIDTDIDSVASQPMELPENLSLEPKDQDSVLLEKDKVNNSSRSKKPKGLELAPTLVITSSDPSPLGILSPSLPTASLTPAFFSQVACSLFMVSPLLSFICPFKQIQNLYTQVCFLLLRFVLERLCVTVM
# Method in brief: as §1
# [16] = target: T10, ETV2 (Homo sapiens, UniProt O00321 1-342); conditions: protein: recombinant; tags: N-terminal GST; dsDNA, one strand shown
# T10 sequence: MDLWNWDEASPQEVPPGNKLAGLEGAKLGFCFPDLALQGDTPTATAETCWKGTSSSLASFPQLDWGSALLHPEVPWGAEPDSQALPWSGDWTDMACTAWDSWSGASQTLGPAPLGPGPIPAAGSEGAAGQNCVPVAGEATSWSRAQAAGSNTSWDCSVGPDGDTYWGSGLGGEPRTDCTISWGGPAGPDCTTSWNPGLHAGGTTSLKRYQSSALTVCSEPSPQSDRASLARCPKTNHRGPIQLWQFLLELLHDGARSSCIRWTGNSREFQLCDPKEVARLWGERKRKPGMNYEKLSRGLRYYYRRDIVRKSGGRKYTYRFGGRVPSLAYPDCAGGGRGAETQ
# Method in brief: as §1
# [17] = target: CRX (Homo sapiens, UniProt O43186 1-299); conditions: protein: recombinant; tags: N-terminal GST; dsDNA, one strand shown
# Method in brief: as §1
# [18] = target: ETV1 (Homo sapiens, UniProt P50549 1-477); conditions: protein: recombinant; tags: N-terminal GST; dsDNA, one strand shown
# Method in brief: as §1
# CRX, sequence (O43186 whole entry): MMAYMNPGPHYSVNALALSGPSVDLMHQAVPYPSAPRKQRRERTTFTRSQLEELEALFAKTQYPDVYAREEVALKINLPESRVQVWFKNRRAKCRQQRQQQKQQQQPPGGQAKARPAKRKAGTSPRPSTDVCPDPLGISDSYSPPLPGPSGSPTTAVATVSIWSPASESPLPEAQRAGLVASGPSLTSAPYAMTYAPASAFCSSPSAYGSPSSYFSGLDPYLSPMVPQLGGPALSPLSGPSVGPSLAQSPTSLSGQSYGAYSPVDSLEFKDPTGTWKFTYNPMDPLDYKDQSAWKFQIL
# HSF1, sequence (Q00613 whole entry): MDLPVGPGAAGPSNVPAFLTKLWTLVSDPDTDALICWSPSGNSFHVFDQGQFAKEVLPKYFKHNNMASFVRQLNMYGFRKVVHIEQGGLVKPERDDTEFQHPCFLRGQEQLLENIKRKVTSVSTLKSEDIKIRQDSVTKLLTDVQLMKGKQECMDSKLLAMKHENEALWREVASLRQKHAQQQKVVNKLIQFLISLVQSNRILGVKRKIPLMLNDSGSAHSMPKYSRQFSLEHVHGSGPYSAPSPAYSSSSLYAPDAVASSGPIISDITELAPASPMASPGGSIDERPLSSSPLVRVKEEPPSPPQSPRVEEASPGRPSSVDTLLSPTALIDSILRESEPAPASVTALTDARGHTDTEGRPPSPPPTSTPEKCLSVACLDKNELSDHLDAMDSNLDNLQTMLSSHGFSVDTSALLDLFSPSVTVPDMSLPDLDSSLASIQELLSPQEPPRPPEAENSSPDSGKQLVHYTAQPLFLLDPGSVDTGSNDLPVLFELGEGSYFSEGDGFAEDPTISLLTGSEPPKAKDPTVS
# ETV1, sequence (P50549 whole entry): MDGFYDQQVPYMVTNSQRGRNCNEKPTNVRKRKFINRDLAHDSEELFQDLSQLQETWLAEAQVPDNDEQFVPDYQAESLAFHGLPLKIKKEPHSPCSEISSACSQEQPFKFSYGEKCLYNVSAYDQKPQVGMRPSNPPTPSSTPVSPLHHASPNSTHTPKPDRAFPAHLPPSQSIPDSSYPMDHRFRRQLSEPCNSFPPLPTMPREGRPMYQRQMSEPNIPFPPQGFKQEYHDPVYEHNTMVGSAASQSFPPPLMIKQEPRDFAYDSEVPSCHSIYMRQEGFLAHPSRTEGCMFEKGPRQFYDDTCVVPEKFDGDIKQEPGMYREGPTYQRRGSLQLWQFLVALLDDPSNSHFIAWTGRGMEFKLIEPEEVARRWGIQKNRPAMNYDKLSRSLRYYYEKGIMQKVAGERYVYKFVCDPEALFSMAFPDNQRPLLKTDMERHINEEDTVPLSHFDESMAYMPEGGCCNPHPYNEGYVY
# ETV5, sequence (P41161 whole entry): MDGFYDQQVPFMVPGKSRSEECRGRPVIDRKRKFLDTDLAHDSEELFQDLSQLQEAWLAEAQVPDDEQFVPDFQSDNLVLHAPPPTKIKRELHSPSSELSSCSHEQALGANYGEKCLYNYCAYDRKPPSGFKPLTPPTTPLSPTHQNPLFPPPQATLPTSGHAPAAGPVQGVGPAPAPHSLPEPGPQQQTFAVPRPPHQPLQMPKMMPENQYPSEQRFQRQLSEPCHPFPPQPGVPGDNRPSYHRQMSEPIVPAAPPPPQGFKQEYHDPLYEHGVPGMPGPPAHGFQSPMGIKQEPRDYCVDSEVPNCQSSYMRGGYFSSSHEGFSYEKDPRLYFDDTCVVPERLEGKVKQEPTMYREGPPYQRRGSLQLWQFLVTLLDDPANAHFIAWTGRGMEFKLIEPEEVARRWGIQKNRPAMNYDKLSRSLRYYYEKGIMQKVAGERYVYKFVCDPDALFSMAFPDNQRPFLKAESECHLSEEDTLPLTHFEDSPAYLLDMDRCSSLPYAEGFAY
# SPIB, sequence (Q01892 whole entry): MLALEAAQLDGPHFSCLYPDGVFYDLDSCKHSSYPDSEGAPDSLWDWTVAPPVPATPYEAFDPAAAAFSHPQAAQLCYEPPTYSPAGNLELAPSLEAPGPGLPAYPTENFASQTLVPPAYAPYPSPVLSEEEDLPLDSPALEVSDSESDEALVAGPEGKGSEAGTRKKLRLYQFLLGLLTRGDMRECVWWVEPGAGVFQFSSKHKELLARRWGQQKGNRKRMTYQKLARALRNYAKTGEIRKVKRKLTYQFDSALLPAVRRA
# ELF4, sequence (Q99607 whole entry): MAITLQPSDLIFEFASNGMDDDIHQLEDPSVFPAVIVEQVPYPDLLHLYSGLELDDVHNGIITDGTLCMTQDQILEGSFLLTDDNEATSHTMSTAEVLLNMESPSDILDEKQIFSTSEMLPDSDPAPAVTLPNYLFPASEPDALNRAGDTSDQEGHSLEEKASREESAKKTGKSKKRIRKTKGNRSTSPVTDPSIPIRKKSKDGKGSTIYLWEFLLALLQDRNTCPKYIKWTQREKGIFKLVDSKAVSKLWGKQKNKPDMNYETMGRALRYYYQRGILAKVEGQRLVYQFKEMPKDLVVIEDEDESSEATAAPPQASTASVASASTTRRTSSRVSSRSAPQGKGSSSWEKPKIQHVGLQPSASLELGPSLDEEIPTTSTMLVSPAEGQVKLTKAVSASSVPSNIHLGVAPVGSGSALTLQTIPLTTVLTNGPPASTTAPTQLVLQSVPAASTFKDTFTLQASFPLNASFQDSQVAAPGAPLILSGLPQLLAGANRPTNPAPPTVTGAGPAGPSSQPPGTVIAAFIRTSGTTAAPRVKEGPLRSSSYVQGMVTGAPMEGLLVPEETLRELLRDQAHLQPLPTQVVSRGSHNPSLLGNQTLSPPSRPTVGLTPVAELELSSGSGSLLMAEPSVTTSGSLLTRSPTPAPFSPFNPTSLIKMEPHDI
# ELF1, sequence (P32519 whole entry): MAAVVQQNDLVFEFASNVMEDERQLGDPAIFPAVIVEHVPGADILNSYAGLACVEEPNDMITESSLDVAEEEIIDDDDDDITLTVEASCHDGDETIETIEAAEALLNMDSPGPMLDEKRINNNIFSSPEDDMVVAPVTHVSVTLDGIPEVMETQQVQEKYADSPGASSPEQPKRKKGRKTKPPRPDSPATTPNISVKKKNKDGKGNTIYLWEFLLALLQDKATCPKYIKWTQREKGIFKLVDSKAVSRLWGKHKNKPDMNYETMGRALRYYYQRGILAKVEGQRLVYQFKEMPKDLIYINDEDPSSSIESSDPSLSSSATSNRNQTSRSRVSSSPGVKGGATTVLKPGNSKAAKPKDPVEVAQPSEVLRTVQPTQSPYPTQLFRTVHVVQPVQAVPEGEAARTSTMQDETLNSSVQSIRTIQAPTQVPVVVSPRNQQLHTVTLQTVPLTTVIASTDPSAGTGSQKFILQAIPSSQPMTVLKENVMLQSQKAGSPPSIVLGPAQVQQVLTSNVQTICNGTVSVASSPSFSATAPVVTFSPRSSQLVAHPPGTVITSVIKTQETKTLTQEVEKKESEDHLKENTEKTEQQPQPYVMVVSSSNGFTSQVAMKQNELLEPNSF
sequence,measurement,setting,value
AGCCTA,binding signal,[1],"1.06 fold enrichment (6-mer frequency, TF over GST control)"
same,binding signal,[2],"1.05 fold enrichment (6-mer frequency, TF over GST control)"
same,binding signal,[3],"1.12 fold enrichment (6-mer frequency, TF over GST control)"
same,binding signal,[4],"1.08 fold enrichment (6-mer frequency, TF over GST control)"
same,binding signal,[5],"1.1 fold enrichment (6-mer frequency, TF over GST control)"
same,binding signal,[6],"1.04 fold enrichment (6-mer frequency, TF over GST control)"
same,binding signal,[7],"1.02 fold enrichment (6-mer frequency, TF over GST control)"
same,binding signal,[8],"1.02 fold enrichment (6-mer frequency, TF over GST control)"
same,binding signal,[9],"1.12 fold enrichment (6-mer frequency, TF over GST control)"
same,binding signal,[10],"1.01 fold enrichment (6-mer frequency, TF over GST control)"
same,binding signal,[11],"1.09 fold enrichment (6-mer frequency, TF over GST control)"
same,binding signal,[12],"1.21 fold enrichment (6-mer frequency, TF over GST control)"
same,binding signal,[13],"1.13 fold enrichment (6-mer frequency, TF over GST control)"
same,binding signal,[14],"1.09 fold enrichment (6-mer frequency, TF over GST control)"
same,binding signal,[15],"1.17 fold enrichment (6-mer frequency, TF over GST control)"
same,binding signal,[16],"1.12 fold enrichment (6-mer frequency, TF over GST control)"
same,binding signal,[17],"1.52 fold enrichment (6-mer frequency, TF over GST control)"
same,binding signal,[18],"1.12 fold enrichment (6-mer frequency, TF over GST control)"
